The record followed here is PubChem BioAssay (NCI).

Assay [1] is described as follows: NCI Yeast Anticancer Drug Screen. Data for the rad50 strain (AID 155).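 Note: 0% = growth of vehicle-only cultures of the same strain.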 The note with it: S. cerevisiae rad50 strain growth inhibition, hits give high values. Put shortly: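 Yeast carrying a defined DNA repair defect were exposed to test compounds, and growth was compared with vehicle-treated controls to give percent inhibition.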
Assay [2] in a line: NCI Yeast Anticancer Drug Screen. Data for the mec2-1 strain (AID 157). The note with it: S. cerevisiae mec2-1 strain, hits give high values. Put shortly:
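Each compound was tested on mec2-1 yeast, a strain altered in DNA damage repair or cell cycle control. Growth inhibition is reported relative to vehicle.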

Assay [3] in a line: NCI Yeast Anticancer Drug Screen. Data for the sgs1 mgt1 strain (AID 161).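 Note: 0% = growth of cultures given vehicle only.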 The note with it: S. cerevisiae sgs1 mgt1 strain, hits give high values. Put shortly:
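Genetically altered yeast, compound exposure, growth inhibition relative to vehicle.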

Assay [4] can be described thus: NCI Yeast Anticancer Drug Screen. Data for the cln2 rad14 strain (AID 165).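 Note: 0% = growth equal to vehicle treated cultures.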 The note with it: S. cerevisiae cln2 rad14 strain, hits give high values. The method, boiled down: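 Test compounds were added to cln2 rad14 yeast cultures; inhibition of growth was then determined by comparison with vehicle treatment.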
Assay [5] can be described thus: NCI Yeast Anticancer Drug Screen. Data for the bub3 strain (AID 167). The note with it: S. cerevisiae bub3 mutant strain, hits give high values. Put shortly: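 Compounds were applied to a genetically altered yeast strain carrying a cell-cycle control defect. Growth inhibition was scored against vehicle-treated controls.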
Assay [6] can be described thus: NCI Yeast Anticancer Drug Screen. Data for the mlh1 rad18 strain (AID 175). The note with it: S. cerevisiae mlh1 rad18 strain growth inhibition, hits give high values. Put shortly: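 Inhibition values reflect reduced growth of mutant yeast versus vehicle-treated controls following compound exposure; the mutations affect DNA damage repair.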
Setting [7] is: at 5.0 µM (retest, dose inferred, filed as 0.5).
Where [8] appears, read: at 50.0 µM (retest, dose inferred, filed as 5.0).

The panel holds about 79,000 compounds, 15% with a hit somewhere; the sample as a whole holds those more often. Values without a mark were called inactive. Activity calls are given as the source filed them. Cut-off read from the data, not from the text of the source: active = growth inhibition above about 70%; inactive = the rest.

As to `NC(N)=NC(N)=Nc1ccc(-c2ccccc2)cc1`, the growth inhibition in assay [1] (setting [7]) was -17%; in assay [1] (setting [8]) it was 96% (active); in assay [1] (at 50.0 µM) it was -11.6%; in assay [2] (setting [7]), 1%; in assay [2] (setting [8]), 96% (active); in assay [2] (at 50.0 µM), 14.6%. Besides, the growth inhibition is 2% in assay [3] (setting [7]); 97% (active) in assay [3] (setting [8]); 2.45% in assay [3] (at 50.0 µM); -8% in assay [4] (setting [7]); 93% (active) in assay [4] (setting [8]); 7.8% in assay [4] (at 50.0 µM). Also, the growth inhibition is -1% in assay [5] (setting [7]); 97% (active) in assay [5] (setting [8]); 76.5% (active) in assay [5] (at 50.0 µM); 4% in assay [6] (setting [7]); 96% (active) in assay [6] (setting [8]); 32.4% in assay [6] (at 50.0 µM).
On to `N#CC(C(=O)C(N)=O)c1ccc(Cl)cc1Cl` (configuration not stated), for which the growth inhibition in assay [1] (setting [7]) is 0%; in assay [1] (setting [8]) it was -2%; in assay [1] (at 50.0 µM) it was 82.2% (active); in assay [2] (setting [7]), 1%; in assay [2] (setting [8]), 6%; in assay [2] (at 50.0 µM) it was 99.6% (active). In addition, the growth inhibition was 1% in assay [3] (setting [7]); 0% in assay [3] (setting [8]); 99.6% (active) in assay [3] (at 50.0 µM); -4% in assay [4] (setting [7]); 8% in assay [4] (setting [8]); 91.3% (active) in assay [4] (at 50.0 µM). The growth inhibition was -1% in assay [5] (setting [7]); 21% in assay [5] (setting [8]); 96.6% (active) in assay [5] (at 50.0 µM); -3% in assay [6] (setting [7]); 2% in assay [6] (setting [8]); 99.2% (active) in assay [6] (at 50.0 µM).
As to `O=C(Nc1ccccc1C(=O)O)c1ccccc1`, the growth inhibition is -7% in assay [1] (setting [7]); 50% in assay [1] (setting [8]); 44% in assay [1] (at 50.0 µM); 2% in assay [2] (setting [7]); -6% in assay [2] (setting [8]); 23.5% in assay [2] (at 50.0 µM). Further, the growth inhibition was -5% in assay [3] (setting [7]); -22% in assay [3] (setting [8]); 79.7% (active) in assay [3] (at 50.0 µM); -2% in assay [4] (setting [7]); -14% in assay [4] (setting [8]); -11.6% in assay [4] (at 50.0 µM). Further, the growth inhibition in assay [5] (setting [7]) is -14%; in assay [5] (setting [8]), 30%; in assay [5] (at 50.0 µM), 36%; in assay [6] (setting [7]), -7%; in assay [6] (setting [8]), 23%; in assay [6] (at 50.0 µM), 78.2% (active).
Consider `O=C1c2ccccc2C(=O)c2sc(Nc3ccccc3C(F)(F)F)nc21`, for which the growth inhibition in assay [1] (setting [7]) was 99% (active); in assay [1] (setting [8]) it was 96% (active); in assay [1] (at 50.0 µM), 90.3% (active); in assay [2] (setting [7]) it was 100% (active); in assay [2] (setting [8]) it was 97% (active); in assay [2] (at 50.0 µM) it was 92.1% (active). Besides, the growth inhibition in assay [3] (setting [7]) was 99% (active); in assay [3] (setting [8]), 96% (active); in assay [3] (at 50.0 µM), 92.7% (active); in assay [4] (setting [7]), 94% (active); in assay [4] (setting [8]), 97% (active); in assay [4] (at 50.0 µM), 90.5% (active). Further, the growth inhibition in assay [5] (setting [7]) was 99% (active); in assay [5] (setting [8]), 97% (active); in assay [5] (at 50.0 µM), 92.2% (active); in assay [6] (setting [7]), 99% (active); in assay [6] (setting [8]), 96% (active); in assay [6] (at 50.0 µM) it was 88.5% (active).
Regarding `CCCCCCCCCCCCN(CCO)CCO`, the growth inhibition in assay [1] (setting [7]) was 68%; in assay [1] (setting [8]) it was 95% (active); in assay [1] (at 50.0 µM) it was 74.9% (active); in assay [2] (setting [7]), 36%; in assay [2] (setting [8]) it was 96% (active); in assay [2] (at 50.0 µM), 79.3% (active). Also, the growth inhibition was 63% in assay [3] (setting [7]); 96% (active) in assay [3] (setting [8]); 89.5% (active) in assay [3] (at 50.0 µM); 67% in assay [4] (setting [7]); 92% (active) in assay [4] (setting [8]); 73.8% (active) in assay [4] (at 50.0 µM). Besides, the growth inhibition in assay [5] (setting [7]) was 57%; in assay [5] (setting [8]), 98% (active); in assay [5] (at 50.0 µM), 60.6%; in assay [6] (setting [7]), 41%; in assay [6] (setting [8]) it was 91% (active); in assay [6] (at 50.0 µM), 85.2% (active).
For the molecule `COc1ccc2c(c1)C(O)=C(CC=C(C)C)C(=O)C2=O`, the growth inhibition is -2% in assay [1] (setting [7]); 16% in assay [1] (setting [8]); 26.8% in assay [1] (at 50.0 µM); 22% in assay [2] (setting [7]); 46% in assay [2] (setting [8]); 35% in assay [2] (at 50.0 µM). The growth inhibition is 27% in assay [3] (setting [7]); 61% in assay [3] (setting [8]); 20.2% in assay [3] (at 50.0 µM); 7% in assay [4] (setting [7]); 1% in assay [4] (setting [8]); 46.3% in assay [4] (at 50.0 µM). The growth inhibition in assay [5] (setting [7]) is 8%; in assay [5] (setting [8]) it was 23%; in assay [5] (at 50.0 µM), 4.1%; in assay [6] (setting [7]) it was 35%; in assay [6] (setting [8]) it was 79% (active); in assay [6] (at 50.0 µM) it was 41.4%.
In the case of `Cn1c(=O)c2c(ncn2CCCCOc2ccc3c(c2)[n+]([O-])nc(N)[n+]3[O-])n(C)c1=O`, the growth inhibition is 4% in assay [1] (setting [7]); 38% in assay [1] (setting [8]); 44% in assay [1] (at 50.0 µM); 14% in assay [2] (setting [7]); 23% in assay [2] (setting [8]); 51.9% in assay [2] (at 50.0 µM). For the same molecule, the growth inhibition was 5% in assay [3] (setting [7]); 34% in assay [3] (setting [8]); 69.9% in assay [3] (at 50.0 µM); -23% in assay [4] (setting [7]); 52% in assay [4] (setting [8]); 69% in assay [4] (at 50.0 µM). In addition, the growth inhibition is -8% in assay [5] (setting [7]); 63% in assay [5] (setting [8]); 56.5% in assay [5] (at 50.0 µM); 32% in assay [6] (setting [7]); 82% (active) in assay [6] (setting [8]); 75.8% (active) in assay [6] (at 50.0 µM).
`CCOC(=O)C(Cl)C(Cl)C(=O)OCC` (configuration not stated): the growth inhibition is 12% in assay [1] (setting [7]); 98% (active) in assay [1] (setting [8]); 98.8% (active) in assay [1] (at 50.0 µM); 6% in assay [2] (setting [7]); 98% (active) in assay [2] (setting [8]); 99% (active) in assay [2] (at 50.0 µM). In addition, the growth inhibition was 2% in assay [3] (setting [7]); 99% (active) in assay [3] (setting [8]); 99.5% (active) in assay [3] (at 50.0 µM); 6% in assay [4] (setting [7]); 98% (active) in assay [4] (setting [8]); 98.4% (active) in assay [4] (at 50.0 µM). For the same molecule, the growth inhibition is 22% in assay [5] (setting [7]); 98% (active) in assay [5] (setting [8]); 99% (active) in assay [5] (at 50.0 µM); 12% in assay [6] (setting [7]); 99% (active) in assay [6] (setting [8]); 99% (active) in assay [6] (at 50.0 µM).
In the case of `Clc1nc2ccccc2nc1N1CCCCCC1`, the growth inhibition in assay [1] (setting [7]) was 0%; in assay [1] (setting [8]) it was 90% (active); in assay [1] (at 50.0 µM), -17.5%; in assay [2] (setting [7]), 2%; in assay [2] (setting [8]), 96% (active); in assay [2] (at 50.0 µM) it was -7.05%. Further, the growth inhibition in assay [3] (setting [7]) was 1%; in assay [3] (setting [8]), 72% (active); in assay [3] (at 50.0 µM) it was 25.6%; in assay [4] (setting [7]) it was -5%; in assay [4] (setting [8]), 74% (active); in assay [4] (at 50.0 µM), -21.4%. Further, the growth inhibition in assay [5] (setting [7]) is 9%; in assay [5] (setting [8]), 93% (active); in assay [5] (at 50.0 µM), 76% (active); in assay [6] (setting [7]), 2%; in assay [6] (setting [8]) it was 85% (active); in assay [6] (at 50.0 µM), 5.2%.
